SMILES strings stand for the structures. Values joined by “and” are separate entries in the source; they are usually repeats but may differ in a detail not shown here. Equal entries are not always repeated. Structures can show the parent of a compound that is named as a salt. ± gives the standard deviation of the averaged measurements.

In experiment [1] the test system is Molm13. Briefly: cell viability relative to DMSO control (bortezomib = 0%); higher = less growth inhibition. Particulars: 10 nM; 72 h. In outline:
(§1)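 Acute myeloid leukemia cells were plated at 1000 cells per well in 50 µL onto a 679-compound library of approved and investigational agents in 384-well plates and exposed to a single 10 nM dose for 72 h, in duplicate. Cell viability was measured by CellTiter-Glo luminescence on an EnVision reader. Readings were scaled to percentages by per-plate linear regression, with DMSO-treated cells set at 100% and positive-control-treated cells at 0%.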

For experiment [2], the system named is Mv4-11. The description is as above. As to conditions: 10 nM; 72 h. The method, boiled down: as §1

Turning to `O=C(Nc1cc(C(F)(F)F)ccc1N1CCCCC1)c1ccncc1`, the values for the cell viability in experiment [1] and in experiment [2] were 99.5 ± 9.8% and 129 ± 17%, respectively.

Consider `CS(=O)(=O)CCNCc1ccc(-c2ccc3ncnc(Nc4ccc(OCc5cccc(F)c5)c(Cl)c4)c3c2)o1` [Lapatinib], for which the cell viability in experiment [1] worked out at 96.5 ± 5.9%; in experiment [2], 103.5 ± 0.39%.

For the compound `Cc1c(F)cc(C(=O)NC2CC2)cc1-c1ccc(C(=O)NCC(C)(C)C)cn1`, the cell viability in experiment [1] amounted to 92.1 ± 8%; in experiment [2] it was 118 ± 20%.

For the compound `CN(N=O)C(=O)N[C@@H](C=O)[C@@H](O)[C@H](O)[C@H](O)CO` [Streptozocin], the cell viability in experiment [1] amounted to 89.4 ± 24%; in experiment [2], 108 ± 4.5%.

As to `Cc1nc2ccc(-n3ncc(C(=O)c4cc5ccccc5[nH]4)c3N)cc2[nH]1`, the cell viability worked out at 114 ± 3.2% in experiment [1] and 110 ± 12% in experiment [2].

For the compound `OCCn1cc(-c2cnc3nnn(Cc4ccc5ncccc5c4)c3n2)cn1`, the results for the cell viability in experiment [1] and in experiment [2] were 120 ± 24% and 112 ± 8.7%, respectively.

In the case of `CCc1cc2c(=O)c(-c3nc4ccccc4s3)coc2c(CN2CCCCC2)c1O`, the results for the cell viability in experiment [1] and in experiment [2] were 129 ± 34% and 123 ± 5.4%, respectively.

Turning to `CN(C)C[C@@H]1CCn2cc(c3ccccc32)C2=C(C(=O)NC2=O)c2cn(c3ccccc23)CCO1` [Ruboxistaurin hydrochloride], the cell viability in experiment [1] came out at 90 ± 7.3%; in experiment [2] it was 101 ± 10%.

As for `COc1cc2ncnc(Nc3ccc(F)c(Cl)c3)c2cc1OCCCN1CCOCC1` [Gefitinib], the cell viability was determined as 114.4 ± 0.96% in experiment [1] and 120 ± 1.4% in experiment [2].

Turning to `O=C(Nc1nc2cccc(-c3ccc(CN4CCS(=O)(=O)CC4)cc3)n2n1)C1CC1` [Filgotinib (GLPG0634)], the cell viability worked out at 86.4 ± 6% in experiment [1] and 107.7 ± 0.87% in experiment [2].

In the case of `C[C@@H](N)[C@H]1CC[C@H](C(=O)Nc2ccncc2)CC1`, the cell viability was 93.8% and 107% in experiment [1]; 100% and 112% in experiment [2].

In the case of `CSc1cccc(Nc2ncc3cc(-c4c(Cl)cccc4Cl)c(=O)n(C)c3n2)c1`, the cell viability in experiment [1] came to 92.8 ± 10%; in experiment [2], 101 ± 7.8%.

Consider `COc1cc2c(Oc3ccc(NC(=O)C4(C(=O)Nc5ccc(F)cc5)CC4)cc3F)ccnc2cc1OCCCN1CCOCC1`, for which the cell viability in experiment [1] is 14.3 ± 2.5%; in experiment [2], 15.8 ± 33%.

Consider `CC[C@@H]1C(=O)N(C)c2cnc(Nc3ccc(C(=O)NC4CCN(C)CC4)cc3OC)nc2N1C1CCCC1`, for which the figures for the cell viability in experiment [1] and in experiment [2] were 64.7 ± 9.6% and 96.8 ± 16%, respectively.

For the compound `CCCCNc1ncc(-c2ccc(CN3CCOCC3)cn2)c(NC2CCC(O)CC2)n1` (centres undefined), the cell viability in experiment [1] came out at 94.6 ± 6.1%; in experiment [2], 99.9 ± 5.7%.

`COC(=O)Nc1nc2cc(C(=O)c3cccs3)ccc2[nH]1` [Nocodazole]: the cell viability in experiment [1] is 112.8 ± 0.63%; in experiment [2], 105.5 ± 0.46%.

As to `CCN1/C(=C/C(C)=O)Sc2ccc(OC)cc21`, the cell viability in experiment [1] came out at 106 ± 11%; in experiment [2] it was 104 ± 6.5%.

For `C[C@@H](Oc1cc(-c2cnn(C3CCNCC3)c2)cnc1N)c1c(Cl)ccc(F)c1Cl`, the cell viability is 107 ± 16% in experiment [1] and 100 ± 20% in experiment [2].

With `CNC(=O)c1ccccc1Nc1nc(Nc2ccc(N3CCOCC3)cc2OC)ncc1Cl`, the figures for the cell viability in experiment [1] and in experiment [2] were 90.55 ± 0.19% and 109 ± 5.5%, respectively.

Take `O=C(Nc1ccc(OC(F)(F)F)cc1)c1sccc1NCc1ccnc2ccccc12`: the cell viability worked out at 111 ± 3.1% in experiment [1] and 109 ± 6% in experiment [2].

Turning to `CC#CC(=O)Nc1ccc2ncnc(Nc3cccc(Br)c3)c2c1`, the cell viability was determined as 99.9 ± 3.4% in experiment [1] and 98.9 ± 4.2% in experiment [2].

Take `Fc1ccc(-c2nc3n(c2-c2ccncc2)CCS3)cc1`: the cell viability amounted to 102.8 ± 0.71% in experiment [1] and 98.2 ± 4.3% in experiment [2].

The values are drawn from the supplement of paper PMC8699584.
